The campaign covered roughly 13,000 compounds. About 3,200 (25%) showed an effect of 50% or more. The list shows a part of the results.

The assay relates to P. falciparum stage V gametocytes. More on the design: BacTiter-Glo ATP luminescence viability of purified stage V gametocytes in 384-well plates, per cent inhibition versus DMSO. Particulars: 48 h, 5 µM; inhibitor.
Consider `CN(CCN)Cc1ccc(-c2ccc(-c3nc4ccc(F)cc4[nH]3)s2)cc1` [TCMDC-132819], for which the “% Inhibition” value is 40.81%.
As to `O=C(NCCc1ccccc1F)c1cc(Br)cc(N2CCN(c3ccncc3)CC2)c1` [TCMDC-135147], the “% Inhibition” value came out at -5.133%.
Turning to `COc1ccc(C(=O)N2CCC3(CC2)C(=O)N(CC(=O)NC2CCCCC2)CN3c2ccccc2)c(OC)c1` [TCMDC-125169], the “% Inhibition” value turned out to be -35.99%.
On to `COc1ccc2nccc([C@@H](O)CN3CCC(NCC4COc5ccccc5O4)CC3)c2c1` (stereo partly drawn) [TCMDC-140733], for which the “% Inhibition” value worked out at 86.29%.
As to `COc1c(C2CCN(CCN3CCC(NC(=O)c4ccc(-c5ccc(C(F)(F)F)cc5)cc4)CC3)CC2)ccc2c1CCCC2` [TCMDC-138857], the “% Inhibition” value is recorded as 16.95%.
Take `CN1CCN(CC(O)CNC(=O)Nc2ccc(Cl)cc2)CC1` (stereo not shown) [TCMDC-134633]: the “% Inhibition” value was 21.11%.
With `FC(F)(F)c1ccc2nc(-c3ccc(-c4cccc(CN5CCCCC5)c4)cc3)[nH]c2c1` [TCMDC-133886], the “% Inhibition” value is -44.09%.
For the compound `CCCN(CCC)CCCCC(C)Nc1c2ccc(Cl)cc2nc2ccc(OC)cc12` (stereo not shown) [TCMDC-137515], the “% Inhibition” value is reported as 50.13%.
Consider `c1cc(CNC2Cc3ccc(-c4cccs4)cc3C2)cc(-n2ccnc2)c1` (stereo not shown) [TCMDC-134830], for which the “% Inhibition” value is -2.028%.
Turning to `O=C(/C=C/c1ccc(Cl)c(Cl)c1)NCCCCCN1CCC(NC(=O)c2ccc(F)cc2F)CC1` [TCMDC-135842], the “% Inhibition” value is -11.69%.
Consider `COc1ccc(NC(=O)c2ccc(Br)c(C)c2)cc1N1CCN(CCCc2c[nH]c3ccccc23)CC1` [TCMDC-139036], for which the “% Inhibition” value is 49.59%.
`O=C(C=Cc1ccc(Br)cc1)NC1CCC(CN2CCC(c3c[nH]c4ccccc34)CC2)CC1` (stereo not shown) [TCMDC-139948]: the “% Inhibition” value was 31.75%.
As to `Cc1cccc2nc(C(=O)Nc3nc(CN4CCC(C)CC4)cs3)cn12` [TCMDC-125340], the “% Inhibition” value is 11.88%.
Consider `Cc1ccc(Oc2cnn(C)c(=O)c2Nc2cccc(C(=O)NCCc3ccccn3)c2)c(C)c1` [TCMDC-124786], for which the “% Inhibition” value is listed as 34.52%.
On to `O=C(Nc1ccc(Br)c(C(F)(F)F)c1)c1cccc([N+](=O)[O-])c1` [TCMDC-123520], for which the “% Inhibition” value was -21.49%.
For the compound `CN(C)CCN(C)Cc1ccc(-c2cccc(NC(=O)c3cccc(C#N)c3)c2)cc1` [TCMDC-132651], the “% Inhibition” value is listed as -77.89%.
In the case of `COc1cccc(NC(=O)CSc2nc(-c3ccccc3Cl)ns2)c1` [TCMDC-123544], the “% Inhibition” value is 62.62%.
For `Nc1nccc2ccc(OC3CCCCC3)cc12` [TCMDC-136543], the “% Inhibition” value is reported as 27.41%.
Take `Cc1c(C(=O)N(C)C)sc2c1c(=O)n(Cc1ccccc1)c(=O)n2CC(=O)Nc1ccccc1F` [TCMDC-125279]: the “% Inhibition” value is recorded as 4.453%.
In the case of `Cc1cc(CN2C(=O)C(c3ccccc3)(c3ccccc3)N=C2N)c(C(F)(F)F)o1` [TCMDC-132305], the “% Inhibition” value was 6.087%.
Turning to `COc1ccc2nccc([C@@H](O)CN3CCC(NCc4cc5cccnc5[nH]4)CC3)c2n1` [TCMDC-140769], the “% Inhibition” value is 87.86%.
With `CCOc1cc(CC)ccc1C1CCN(CCCCNC(=O)c2ccc(NC(=O)c3ccc(C#N)cc3)cc2)CC1` [TCMDC-138662], the “% Inhibition” value is listed as 87.14%.
As to `COc1ccc(CNc2ccc3nc(N)nc(N)c3c2)cc1` [TCMDC-139002], the “% Inhibition” value is listed as 12.04%.
For `Cc1cc(OCCCN2CCC(NS(=O)(=O)c3cccc(Br)c3)CC2)c2ccccc2n1` [TCMDC-136279], the “% Inhibition” value is given as -49.51%.
As for `CCOc1cc(C)ccc1C1CCN(CCCCNC(=O)c2cnc(-c3ccc(C(F)(F)F)cc3)[nH]2)CC1` [TCMDC-138581], the “% Inhibition” value is recorded as 5.476%.
On to `O=C(NCC1CCN(CC2CCCCC2)C1)c1cc(-c2cccc(C(F)(F)F)c2)cs1.O=C(O)C(F)(F)F` (stereo not drawn) [TCMDC-134422], for which the “% Inhibition” value is 101.5%.
For the compound `Cc1cc(NCCC(=O)Nc2ccccc2)nc(NCCc2ccc(F)cc2)n1` [TCMDC-134783], the “% Inhibition” value is given as 44.82%.
For `CCC1CN(S(=O)(=O)c2ccc3c(c2)NC(=O)CC(=O)N3)c2cc(Cl)ccc2O1` (stereo not shown) [TCMDC-125278], the “% Inhibition” value is reported as 25.65%.
Under `Cc1nc2nc(N)nc(N)c2c(C)c1Cc1cccc(C(F)(F)F)c1` [TCMDC-137658] stands -3.325%.
With `Cc1c(CNCCCNc2cc(=O)c3ccccc3[nH]2)sc(C(F)F)c1Br` [TCMDC-141322], the “% Inhibition” value is recorded as -67.17%.
As to `COc1ccc2nccc([C@@H](O)CN3CCC(NCc4ccc5c(c4)nnn5C(C)C)CC3)c2c1` [TCMDC-141011], the “% Inhibition” value is given as -16.76%.
For `CN1CCC(OC(=O)c2cc3cc(-c4ccccc4)ccc3n2S(=O)(=O)c2ccccc2)CC1` [TCMDC-139104], the “% Inhibition” value turned out to be 88.58%.
Under `CC(=NNc1nc2ccccc2s1)c1ccccn1` [TCMDC-124267] stands 64.52%; under `COc1ccc(C(=O)Nc2ccc(Nc3nc(C)cc(N(C)C)n3)cc2)c(OC)c1` [TCMDC-124727], 63.21%.
Under `O=C(NCCc1ccccc1)N(Cc1ccc(-c2cccc(CN3CCNCC3)c2)cc1)C1CCN(Cc2ccccc2)CC1` [TCMDC-139635] stands 105.4%.
With `CC(CN(C)C)C(=O)Nc1ccc(-c2csc(-c3nc4ccccc4[nH]3)c2)cc1` (stereo not shown) [TCMDC-132390], the “% Inhibition” value is 44.44%.
As for `COc1ccc(NC(=O)c2cc(-c3ccc(NC(C)=O)cc3)cnc2N)cc1` [TCMDC-135658], the “% Inhibition” value was 32%.
In the case of `Cc1nc(N)nc(N)c1OCc1ccc(Cl)c(Cl)c1` [TCMDC-131718], the “% Inhibition” value amounted to -2.553%.
On to `O=C(C1CCN(c2nnnn2-c2ccccc2)CC1)N1CCc2ccccc2C1` [TCMDC-123642], for which the “% Inhibition” value was 26.99%.
The value for `Cc1[nH]nc2cc(Nc3ccnc(Nc4cccc(CN5CCOCC5)c4)n3)ccc12` [TCMDC-138632] was 3.491%; that for `COc1ccc(CC(=O)Nc2ccc(Nc3nc(C)cc(N(C)C)n3)cc2)cc1` [TCMDC-124973] was 14.2%; that for `O=C(Nc1ccc(-c2cccc(-c3nc4ccc(C(F)(F)F)cc4[nH]3)c2)cc1)c1ccoc1` [TCMDC-136845] was 54.13%.
On to `COc1ccc2nccc(NC(=O)N3CCC(NCc4cc5ccccc5[nH]4)CC3)c2n1` [TCMDC-140671], for which the “% Inhibition” value amounted to -10.57%.
`Cc1nnc(Sc2ncnc3scc(-c4ccc(F)cc4)c23)s1` [TCMDC-125239]: the “% Inhibition” value is given as 77.07%.
Consider `O=C(N[C@H]1CCN(CCc2ccc(O[C@H]3CCNC3)c(Cl)c2)C1)c1ccc(Cl)c(Cl)c1` [TCMDC-141068], for which the “% Inhibition” value is reported as 47.4%.
Regarding `COc1ccc2nccc([C@@H](O)CN3CCC(NC(=O)c4cc5c(F)cc(F)cc5[nH]4)CC3)c2n1` [TCMDC-134945], the “% Inhibition” value was -17.57%.
For `O=C(CNc1ccc(Cl)c(S(=O)(=O)N2CCCC2)c1)Nc1ccc(Br)cc1F` [TCMDC-125102], the “% Inhibition” value was 24.63%.
For the compound `Nc1cccc(C=CC(=O)Nc2ccnc3ccccc23)c1` [TCMDC-139290], the “% Inhibition” value was determined as 5.125%.
Regarding `Nc1nnc(-c2ccc(Cl)c(Br)c2)c(N)n1` [TCMDC-137285], the “% Inhibition” value came to -16.33%.
The value for `CN(C)CCc1c[nH]c2ccc(C(=O)Nc3ccc(-c4ccncc4)cc3)cc12` [TCMDC-132057] was 19.3%.
Under `Cl.NC(=O)c1cnc2cc(-c3ccoc3)ccc2c1Nc1ccc(NC(=O)Nc2ccccc2Cl)cc1` [TCMDC-135442] stands 70.72%.
Under `COc1cc(C(=O)Nc2ccc(-c3nc4ccccc4[nH]3)cc2)cc(OC)c1OC` [TCMDC-125796] stands 51.37%.
`Cn1nccc1C(=O)NCCNCc1cccc(-c2ccc(-c3nc4cc(C(F)(F)F)ccc4[nH]3)s2)c1.O=C(O)C(F)(F)F` [TCMDC-133010]: the “% Inhibition” value is 8.568%.
As to `C=CCn1c(Sc2ccc(C#N)c([N+](=O)[O-])c2)nnc1-c1ccc(OC)cc1` [TCMDC-135605], the “% Inhibition” value is 28.83%.
As for `O=S(=O)(NC1CCN(c2ccnc3cc(Cl)ccc23)C1)c1ccc(F)cc1` (stereo not drawn) [TCMDC-133654], the “% Inhibition” value is listed as 5.841%.
For the compound `Cc1c(C2CCN(CCCCNC(=O)c3ccc(-c4ccc(C#N)cc4)cc3)CC2)c2ccccc2n1CCO` [TCMDC-138815], the “% Inhibition” value is reported as -16.09%.
On to `OC1CCCN(Cc2cccc(-c3ccc(-c4nc5ccccc5[nH]4)cc3)c2)C1` (stereo not shown) [TCMDC-133817], for which the “% Inhibition” value is given as -22.44%.
Take `Cc1cccc(C(=O)Nc2ccnc(N3CCCN(Cc4cccc(O)c4)CC3)c2)c1` [TCMDC-134959]: the “% Inhibition” value stood at -37.26%.
Turning to `Cc1ccc(O)c(-c2cc(C(=O)Nc3ccc(S(=O)(=O)N4CCCCC4)cc3)[nH]n2)c1` [TCMDC-124309], the “% Inhibition” value was -24.12%.
As for `Cc1ccnc2nc(C(=O)Nc3cc(Cl)ccc3N3CCOCC3)nn12` [TCMDC-124435], the “% Inhibition” value turned out to be 7.323%.
For `O=C(NC1CCN(Cc2cccc(C(F)(F)F)c2)CC1)c1ccc(-c2cccc(C(F)(F)F)c2)s1` [TCMDC-134363], the “% Inhibition” value is listed as 23.99%.
For the compound `O=C(Cn1c(SCc2cccc(F)c2F)cc(=O)c2ccccc21)N(CCc1cnc[nH]1)Cc1ccc(-c2ccc(C(F)(F)F)cc2)cc1` [TCMDC-141484], the “% Inhibition” value is given as 44.33%.
Under `CCOC(=O)CNC(=O)N(CCN(Cc1ccccc1)C(=O)NCC(=O)OCC)Cc1ccccc1` [TCMDC-138999] stands 6.745%; under `Nc1nc(N)c2c(ccc3c2cnn3Cc2cccnc2)n1` [TCMDC-131932], 23.15%; under `CC(Oc1ccc(Cl)cc1)C(=O)Nc1cc(C(F)(F)F)ccc1N1CCOCC1` (stereo not drawn) [TCMDC-125311], 3.686%.
Under `Cc1nc(-c2cccc3c(NC(=O)Nc4ccc5nccc(N6CCN(C)CC6)c5c4)cccc23)no1` [TCMDC-139340] stands 66.85%; under `CCN1CCN(Cc2ccc(-c3ccc(NS(=O)(=O)c4cccc5cccnc45)cc3)cc2)CC1` [TCMDC-136479], -5.672%; under `NC(=O)c1cccc(-n2ccc3cc(CNC4Cc5ccccc5C4)ccc32)c1` [TCMDC-133416], 99.63%.
Under `CCCNc1ccc2nccc(CCN3CCC(NCc4ccc5c(c4)NC(=O)CS5)CC3)c2n1` [TCMDC-141619] stands -14.28%; under `COc1ccc(-c2ccc(NC(=O)c3cccc(C#N)c3)cc2)cc1CN1CCN(C)CC1` [TCMDC-132532], 1.481%.

Broadly, the % Inhibition is the drop in the measured response relative to a control, in per cent.

The record behind these values is publication PMC4552634, “A New Set of Chemical Starting Points with Plasmodium falciparum Transmission-Blocking Potential for Antimalarial Drug Discovery” (PLoS ONE, 2015).
